Test [1] has as its system Wnt5a (protein binding on small-molecule microarray). As to the kind of experiment: Wnt5a binders on small-molecule microarray, primary screen, biophysical, 635/667 nm fluorescence (AID 1142).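 Note: fluorescence read at 667 nm with signal to noise per printed feature.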 As to conditions: 635 nm fluorescence, higher = more signal.
Test [2] in a line: cell viability in Huh7 cells, primary screen, cytotoxicity control for HCV replication inhibitor project, CellTiter-Glo luminescence, basal, 48 h (AID 1143).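 Note: Huh7 hepatoma cells carrying a hepatitis C replication reporter with no stimulus; test concentration not given here.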 As to conditions: Huh7 HCV replicon, higher = more signal, called active from +8 up or from −8 down.
Test [3] in a line: CREB reporter modulators without forskolin, primary screen, cell-based, PC12, CRE-LacZ reporter, unstimulated (AID 1145). As to conditions: no forskolin, luminescence, 4.5 h, higher = more signal, called active from +8 up or from −8 down.
Test [4] in a line: CREB reporter modulators under forskolin, primary screen, cell-based, PC12, CRE-LacZ reporter, forskolin-stimulated (AID 1146).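 Note: PC12 cells with 6xCRE LacZ reporter stimulated by forskolin 10 µM; beta-galactosidase reporter signal reflecting CREB driven transcription.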 As to conditions: luminescence, 4.5 h, higher = more signal, called active from +8 up or from −8 down.
The target of test [5] is Streptavidin (Streptomyces avidinii) (UniProt P22629). As to the kind of experiment: streptavidin binders on small-molecule microarray, primary screen, artefact control for SMM compound annotation, biophysical, 635/667 nm fluorescence (AID 1147).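 Note: signal reflects streptavidin binding to arrayed compounds as a control protein.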 As to conditions: streptavidin binding, higher = more signal.
A short description of test [6]: small-molecule binders of probe aInhba, primary screen, biochemical, small-molecule microarray, 635/667 nm fluorescence (AID 1148).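 Note: score merges 667nm spot fluorescence with signal-to-noise for antibody binding to printed compounds.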 As to conditions: higher = more signal.
For test [7], the target named is Torsin-1A (Homo sapiens) (UniProt O14656). As to the kind of experiment: torsin A binders from cell lysate, primary screen, small-molecule microarray, wild-type, 635/667 nm (AID 1149). As to conditions: COS7 hTOR1A-WT lysate, 635 nm fluorescence, higher = more signal.
For test [8] the target is unchanged. As to the kind of experiment: small-molecule binders of mutant TOR1A in lysate, primary screen, cell lysate, small-molecule microarray, COS7 lysate, 635/667 nm fluorescence (AID 1150).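 Note: score pools 667 nm emission and signal to noise measuring lysate protein binding.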 As to conditions: COS7 hTOR1A mutant lysate, 635 nm fluorescence, higher = more signal.
In test [9] the test system is Sonic hedgehog protein (Shh). The test is described as follows: small-molecule binders of Shh protein, primary screen, biochemical, small-molecule microarray, 635/667 nm fluorescence (AID 1151).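 Note: Shh protein binding to compounds spotted on small-molecule microarray slides; score combines spot fluorescence intensity with signal-to-noise across triplicate slides.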 As to conditions: small-molecule microarray binding, 635 nm fluorescence; higher = more signal.

Active and inactive are the calls of the source.

Torsin-1A (Homo sapiens), sequence (O14656 whole entry, looked up): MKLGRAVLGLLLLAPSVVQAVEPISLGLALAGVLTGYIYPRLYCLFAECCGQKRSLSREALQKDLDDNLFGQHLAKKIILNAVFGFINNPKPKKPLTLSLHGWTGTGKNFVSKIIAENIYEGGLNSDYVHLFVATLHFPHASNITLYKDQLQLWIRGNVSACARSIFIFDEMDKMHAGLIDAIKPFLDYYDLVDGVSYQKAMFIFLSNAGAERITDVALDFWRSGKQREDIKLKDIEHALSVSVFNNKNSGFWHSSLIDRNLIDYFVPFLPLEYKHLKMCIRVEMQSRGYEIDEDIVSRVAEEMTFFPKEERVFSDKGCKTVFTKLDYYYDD
Streptavidin (Streptomyces avidinii), sequence (P22629 whole entry, looked up): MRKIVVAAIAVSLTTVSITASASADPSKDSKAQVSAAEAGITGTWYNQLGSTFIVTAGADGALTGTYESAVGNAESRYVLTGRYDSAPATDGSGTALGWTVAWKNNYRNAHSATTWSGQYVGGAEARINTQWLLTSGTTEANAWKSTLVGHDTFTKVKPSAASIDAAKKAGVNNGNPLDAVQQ

Take `CO[C@H]1O[C@H](CO)[C@@H](OC(=O)Nc2ccc(Oc3ccccc3)cc2)[C@H](OC(=O)Nc2ccccc2-c2ccccc2)[C@H]1OC(=O)Nc1ccccc1-c1ccccc1`: the composite z-score in test [1] is 0.595; in test [5], 1.25; in [6] it was 0.268; with Torsin-1A (Homo sapiens) [7], 0.445; with Torsin-1A (Homo sapiens) [8], 0.517; in test [9] it was 1.24. Besides, the z-score is -6.08 (inactive) in test [2], -0.0017 (inactive) in test [3] and -1.31 (inactive) in test [4].

`CN1CCC(CCCO)=CC1C1CC1` (centres undefined): the composite z-score was 0.0651 in test [1]; -0.0672 in [5]; -0.202 in test [6]; 0.759 with Torsin-1A (Homo sapiens) [7]; 0.0677 in the test with Torsin-1A (Homo sapiens) [8]; 1.23 in [9]. The z-score was -3.2 (inactive) in [2], -0.131 (inactive) in test [3] and -1.36 (inactive) in test [4].

As for `COc1cc2c(cc1OC)CN(C(=O)[C@@H]1[C@H]3C(=O)O[C@H](c4ccccc4)[C@H](c4ccccc4)N3[C@H](c3ccccc3OCCO)[C@@]13C(=O)Nc1ccccc13)CC2`, the composite z-score in test [1] was 0.406; in [5], 0.0797; in test [6] it was 0.387; with Torsin-1A (Homo sapiens) [7], 0.497; in the test with Torsin-1A (Homo sapiens) [8] it was 0.701; in test [9], 0.554. Besides, the z-score in test [2] was -2.96 (inactive); in test [3], 0.769 (inactive); in test [4], -1.31 (inactive).

As to `C=CC(=O)O[C@@H](Cc1ccccc1)[C@H]1C2C=CCCC=C2CN1Cc1cccc(Cl)c1` (some centres undefined), the composite z-score was -0.172 in [1]; -0.575 in test [5]; -0.082 in test [6]; -0.471 with Torsin-1A (Homo sapiens) [7]; 0.393 with Torsin-1A (Homo sapiens) [8]; -0.0211 in test [9]. Moreover, the z-score in test [2] was -0.904 (inactive); in [3], 1.03 (inactive); in test [4] it was -0.678 (inactive).

Take `C[C@@H]1NC(=O)CC=C[C@@H](C)[C@@H]2C=C[C@H](O)[C@@H](COC(=O)[C@H](C)NC(=O)CC=C[C@@H](C)[C@@H]3C=C[C@H](O)[C@@H](COC1=O)O3)O2`: the composite z-score in test [1] was 0.0414; in [5], -0.664; in [6], -0.0581; with Torsin-1A (Homo sapiens) [7], 0.436; with Torsin-1A (Homo sapiens) [8] it was 0.104; in test [9], 1.04. The z-score in test [2] was -3.48 (inactive); in test [3] it was -0.925 (inactive); in [4], -0.89 (inactive).

Consider `O=C1c2ccccc2[C@](Cc2ccccc2I)(C(=O)NCc2ccccc2)[C@H](c2ccc(CO)cc2)N1Cc1ccccc1C(F)(F)F`, for which the composite z-score in test [1] was -0.246; in test [5], -0.409; in test [6] it was -0.0313; with Torsin-1A (Homo sapiens) [7] it was -0.635; with Torsin-1A (Homo sapiens) [8], -0.162; in [9], -0.197. The z-score in test [2] is -2.5 (inactive); in test [3], 0.0909 (inactive); in [4], -0.487 (inactive).

In the case of `CCN1C(C)=C(C(=O)OC)[C@@H](c2ccccc2)N2C(=O)[C@@]3(C(=O)OC)O[C@@]12[C@@H]1C(=O)N(C)C(=O)[C@@H]13`, the composite z-score in test [1] was 0.601; in [5], 0.233; in [6], -0.157; with Torsin-1A (Homo sapiens) [7] it was 0.587; in the test with Torsin-1A (Homo sapiens) [8] it was 0.368; in test [9], 0.971. Also, the figures for the z-score in test [2], in test [3] and in test [4] were -0.674 (inactive), 0.922 (inactive) and -1.21 (inactive), respectively.

With `CC(C)N1CC=CC23O[C@@H]4/C=C\CCCOC(=O)C4[C@H]2C(=O)N(CCCCCO)[C@@H]3C1=O` (some centres undefined), the composite z-score in test [1] was -0.22; in test [5] it was -1.52; in test [6] it was -0.244; in the test with Torsin-1A (Homo sapiens) [7], 1.5; with Torsin-1A (Homo sapiens) [8], 1.58; in [9], -0.641. The z-score was -0.143 (inactive) in test [2], 0.0564 (inactive) in [3] and 0.392 (inactive) in test [4].

Regarding `COCCOC(=O)N1C(=O)[C@@]2(c3cc(C#CCCO)ccc31)[C@H](C(=O)N1CCCCCCC1)[C@H]1C(=O)O[C@H](c3ccccc3)[C@H](c3ccccc3)N1[C@@H]2c1ccc(O)cc1`, the composite z-score in [1] worked out at 0.138; in test [5], 1; in test [6], 0.74; with Torsin-1A (Homo sapiens) [7], 0.678; with Torsin-1A (Homo sapiens) [8], 0.922; in test [9] it was 1.06. For the same compound, the z-score is -4.07 (inactive) in [2], -0.815 (inactive) in test [3] and -1.28 (inactive) in test [4].

For the compound `O=C1O[C@@H](c2ccccc2)[C@@H](c2ccccc2)N2[C@@H](c3ccc(O)cc3)[C@]3(C(=O)Nc4ccccc43)[C@@H](C(=O)N3CCN(c4ncccn4)CC3)[C@H]12`, the composite z-score in test [1] was -0.0063; in test [5], -0.6; in test [6] it was -0.178; with Torsin-1A (Homo sapiens) [7] it was 0.828; with Torsin-1A (Homo sapiens) [8], 0.232; in [9], -0.0193. The values for the z-score in test [2], in test [3] and in test [4] were -5 (inactive), -0.815 (inactive) and -0.245 (inactive), respectively.

For the compound `CCOC(=O)C[C@H]1[C@H](OC(=O)c2ccccc2-c2ccccc2)[C@@H](NC(=O)C2CCCCC2)c2cc(OCCCO)ccc2N1C(=O)c1ccccc1`, the composite z-score in test [1] is 0.364; in test [5], 0.0739; in test [6], 0.0131; with Torsin-1A (Homo sapiens) [7] it was 0.128; with Torsin-1A (Homo sapiens) [8], 0.197; in test [9], 1.1. Besides, the z-score in [2] was -0.781 (inactive); in [3], 10.2 (active); in [4], -0.278 (inactive).

The record behind these values is PubChem BioAssay.
